PTHR1 agonist = activates the human parathyroid hormone receptor PTHR1; Q03431; 410,000 compounds, 0.075% hits; Potency, µM (top dose mostly 115 µM), for the others: at the highest dose activation, hits mostly activators; HEK293 GP2 PTHR1 cells, GloSensor cAMP luminescence, 1 h; further: potency means the concentration at half of the fitted maximal effect; nearly all actives have a fitted effect of over 55% in size
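HEK-293-derived GP2 cells expressing PTHR1 and a GloSensor cAMP reporter, 3,000/well, plated overnight, given luciferin plus IBMX (each 0.5 mM as added) for 1 h at 37 °C, then compound for 1 h at 37 °C. Luminescence was read after 15 min at room temperature.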
RXFP1 antagonist = antagonists of human relaxin receptor RXFP1; activity change, negative = inhibition, % at 57.5 µM; AID 1259400; Q9HBX9; HEK293-RXFP1, relaxin-stimulated cAMP HTRF, 30 min; stronger effect = lower value; 350,000 compounds, 0.59% hits;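 active means activity change of -60% or lower, but not beyond a set lower limit; inconclusive means change between -60% and -40%, or beyond the set limit; inactive means change above -40%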; further: on the % scale 0 is the no-effect control and ±100 the full control effect
Target sequence (Q9HBX9 whole entry, looked up): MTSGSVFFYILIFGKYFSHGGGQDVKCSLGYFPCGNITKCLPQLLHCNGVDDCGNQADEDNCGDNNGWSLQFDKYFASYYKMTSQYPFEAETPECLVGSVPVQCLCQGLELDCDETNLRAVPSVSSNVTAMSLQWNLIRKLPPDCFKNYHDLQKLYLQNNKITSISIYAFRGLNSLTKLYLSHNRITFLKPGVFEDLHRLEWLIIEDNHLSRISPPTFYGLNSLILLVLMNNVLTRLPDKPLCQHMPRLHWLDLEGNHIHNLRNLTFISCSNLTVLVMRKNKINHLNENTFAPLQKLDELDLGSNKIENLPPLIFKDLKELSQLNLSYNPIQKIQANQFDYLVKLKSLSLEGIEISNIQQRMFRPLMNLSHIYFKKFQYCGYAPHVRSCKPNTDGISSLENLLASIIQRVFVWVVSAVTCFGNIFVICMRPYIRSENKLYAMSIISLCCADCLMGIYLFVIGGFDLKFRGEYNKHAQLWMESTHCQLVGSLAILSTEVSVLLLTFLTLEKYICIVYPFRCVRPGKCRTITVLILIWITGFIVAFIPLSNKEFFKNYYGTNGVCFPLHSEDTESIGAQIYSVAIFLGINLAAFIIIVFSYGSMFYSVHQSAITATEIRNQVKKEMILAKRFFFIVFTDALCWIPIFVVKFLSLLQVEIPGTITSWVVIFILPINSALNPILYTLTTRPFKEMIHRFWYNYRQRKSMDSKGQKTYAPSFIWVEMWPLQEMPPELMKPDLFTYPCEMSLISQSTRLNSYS
TSHR antagonist = blocks TSH signaling through the human TSH receptor; P16473; TSHR-expressing cells, TSH-stimulated cAMP HTRF, 2 h; stronger effect = lower value; activity change, negative = inhibition, % at 11.5 µM; 330,000 compounds, 0.2% hits; AID 504810;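 active means activity change below a set negative limit, meaning inhibition stronger than a set level, cut at about -70% in these data; inconclusive means activity change between two set negative limits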; further: on the % scale 0 is the no-effect control and ±100 the full control effect
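TSHR-expressing cells, 200/well, pre-treated with compound, then stimulated with EC80 TSH (4nM final) for 2 hours at 37 deg C. cAMP measured by competitive HTRF: anti-cAMP cryptate antibody in lysis buffer plus cAMP-d2, read after 30 minutes at room temperature.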
GLP1R cytotox = cytotoxicity counter-screen for GLP-1 receptor inverse agonists | 410,000 compounds, 0.13% hits | HEK293 cAMP-luciferase reporter cells, luminescence, 24 h | Potency, µM (titrated, usually from 38.3 µM), for the others: at the highest dose activity change, negative = inhibition, most hits filed as inhibitors;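 further: loss of luciferase light is scored as toxicity; potency means the concentration at half of the fitted maximal effect; on the % scale 0 is the no-effect control and ±100 the full control effect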
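A 23 nL compound transfer followed 12 hours of cell culture at 37 deg C; exposure then lasted 24 hr. Luciferase assay detection reagent was dispensed and plates read for luminescence after a 12 min room-temperature wait.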
NPSR antagonist = antagonists of human neuropeptide S receptor cAMP signaling; Q6W5P4; CHO-NPSR cells, cAMP TR-FRET, antagonist mode; Potency, µM (doses to about 38.3 µM), for inactives: at the highest dose activity change, negative = inhibition, actives largely listed as inhibitors; 220,000 compounds, 1% hits; further: potency means the concentration at half of the fitted maximal effect; on the % scale 0 is the no-effect control and ±100 the full control effect; nearly all actives have a fitted effect of over 50% in size
RXFP1 agonist = RXFP1 (human) receptor agonism; HEK293T-RXFP1 cAMP TR-FRET, 30 min; response scale: percent of porcine relaxin response, buffer zero; Q9HBX9; 370,000 compounds, 0.3% hits; AID 2676; Potency, µM (titrated, usually from 57.5 µM), for inactives: at the top dose activation, most hits filed as activators; further: potency means the concentration at half of the fitted maximal effect; on the % scale 0 is the no-effect control and ±100 the full control effect; nearly all actives have a fitted effect of over 60% in size
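cAMP rise read by TR-FRET after 30 min, 37C compound exposure (up to 58 uM) in RXFP1-transfected HEK293 cells with Ro 20174 present. EC50 from Hill-equation fits, with 29 nM porcine relaxin as 100% and buffer as basal.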
* hit, by the source's call; i = inactive; ? = inconclusive; . = not tested or not shown; [ ] = another dose, or the depositor's remark. This excerpt belongs to a sample that is enriched for hits. Unless noted, the call rests on the fitted dose curve; in most records, active means well fitted curve in the direction sought with a large enough effect; inconclusive means small, poorly fitted or top-dose-only effect, or another doubt; inactive means no such curve, though single readings can be large; an effect the other way counts as inactive or inconclusive.

SMILES	PTHR1 agonist	RXFP1 antagonist	TSHR antagonist	GLP1R cytotox	NPSR antagonist	RXFP1 agonist
COC(=O)c1ccc(NC(=O)c2cc(S(=O)(=O)N3CCOCC3)cn2C)cc1	i	0	.	-9%	.	1%
N#C/C(=C\c1ccc(-c2cccc(Cl)c2)o1)C(=O)Nc1cccc(C(F)(F)F)c1	-25%	-2	.	17%	.	-2%
CC(C)(C)c1nnc(N/N=C/c2cc(Br)ccc2O)n(N)c1=O	-31%	-88*	-37	?	?	1%
O=C(c1ccc2c(=O)n3c(nc2c1)CCCCC3)N1CCCCC1	i	-108*	-6	-1%	.	2%
COCCNC(=O)CN1C(=O)c2cccc3cccc1c23	i	-5	-127*	16%	.	5%
N#CSCC(=O)O	.	-21	.	.	.	.
CCCc1nnc(NC(=O)c2nc(S(=O)(=O)Cc3ccc(C)cc3)ncc2Cl)s1	-38%	-11	-41	?	.	-3%
CN(C)c1nc(N)c(C#N)c(C#N)c1C#N	i	1	.	-7%	.	.
c1ccc(CCNCCCOc2cccc3ccccc23)cc1	i	-95*	12	?	.	1%
O=S(=O)(c1ccc(=S)[nH]c1)N1CCCCC1	i	-22	9	2%	.	0%
COC(=O)c1cc(=O)nc(NN=C2c3ccccc3-c3ccccc32)s1	i	.	.	-4%	.	.
CCC1C(=NO)C(CC)C(c2ccccc2)NC1c1ccccc1 (stereo not drawn)	-31%	-74*	-33	?	-58%	-1%
COC(=O)[C@@H]1[C@@H](C#N)C2(c3ccccc3-c3ccccc32)N(c2ccc(Cl)cc2)N1C#N	i	-73*	-5	?	10µM*	0%
CC(NC(=O)CN(c1cccc(C(F)(F)F)c1)S(=O)(=O)c1ccc(Cl)c([N+](=O)[O-])c1)c1ccccc1 (stereo not drawn)	-14%	-82*	-48	-17%	?	-1%
COc1cc(N(Cc2ccccc2)Cc2ccccc2)c2ncn(C(C)C)c2c1	i	.	-7	3%	.	1%
CCc1ccc(/C=C/C(=O)c2ccc(N3CCOCC3)cc2)cc1	-37%	-92*	-22	-6%	3%	-3%
O=C(CCN1C(=O)c2ccccc2S1(=O)=O)Nc1ccc(F)cc1F	i	-4	-7	11%	.	3%
OCCN1CCN(C(c2cccs2)c2ccc3cccnc3c2O)CC1 (stereo not drawn)	.	.	-16	.	10µM*	0%
COc1cc(NC(=O)CCc2nnc3ccc(N4CCN(c5cccc(OC)c5)CC4)nn23)cc(OC)c1	i	4	-2	-16%	.	16µM*
Cc1cc(C)c(S(=O)(=O)N2CCN(S(=O)(=O)N3CCCCCC3)CC2)c(C)c1	i	6	-3	5%	.	2%
Cc1ccc(C)c(NC(=O)C(Cc2ccccc2)N2Cc3ccccc3C2=O)c1 (stereo not drawn)	i	10	.	-1%	.	-2%
c1ccc(OCCOCCN2CCN(C(c3ccccc3)c3ccccc3)CC2)cc1	-65%	-26	13	?	-40%	-1%
CCc1nnc(NC(=O)CSc2nc(-c3ccccc3)cc(-c3ccc(OC)cc3)c2C#N)s1	i	-2	5	2%	7.9µM*	6%
Nc1cc(C(F)(F)F)ccc1S	.	-8	.	.	.	.
COc1cccc(/C=c2\s/c(=C\C(=O)C(C)(C)C)[nH]c2=O)c1	-27%	-91*	-6	-2%[7.66 µM]	-37%	0%
CCOc1ccccc1CNC(=O)C1CCN(S(=O)(=O)c2c(C)noc2/C=C/c2ccc(C)cc2)CC1	25%	3	.	2%	.	-1%
O=C(c1cc2sccc2n1Cc1ccccc1)N1CCc2ccccc21	i	-11	-9	4%	10µM*	2%
Cc1ccc(-n2nc3c(=O)n(C(C)C(=O)NC4CC4)nc(C)c3c2C)cc1 (stereo not drawn)	-12%	-2	-114*	-7%	.	-1%

Source: PubChem BioAssay
